Consider 28 molecules from PubChem BioAssay (NCATS).

Each structure is given as a SMILES string. Several values for one entry are separate records, joined by “and”; a condition that tells them apart may be missing. Identical values can stand only once. Records with an inconclusive call do not appear. Activity calls are given as the source filed them. The call rests on the fitted dose curve; in most records, active means well fitted curve in the direction sought with a large enough effect; inconclusive means small, poorly fitted or top-dose-only effect, or another doubt; inactive means no such curve, though single readings can be large or run the other way.
On the % scale 0 is the no-effect control and ±100 the full control effect.

A short description of this assay: qHTS Assay for Identifying Gametocytocidal Compounds (AID 743244).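 Further: actives lower the fluorescent signal which means gametocytes are killed.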 To be noted: P. falciparum 3D7 stage III-V gametocytes, alamarBlue, 72 h; max response: hits give low values. A digest of the protocol: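 Using 20,000 stage III–V 3D7 gametocytes per well, compounds were incubated 72 h under 37 °C/5% CO2. Viability was then assessed by 24 h alamarBlue reduction, measured fluorometrically at 525/598 nm.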
Take `O=C(Cn1c(=O)sc2ccc(Cl)cc21)N1CCN(CCO)CC1`: the max response is -8.47% (inactive). For the molecule `C[C@H]1C[C@@H]2[C@H]([C@@H](O)C[C@@]3(C)[C@H]2CC[C@]3(O)C(=O)COC(=O)CCC(=O)O)[C@@]2(C)C=CC(=O)C=C12`, the max response is -6.5% (inactive). On to `NCCCC[C@H](NC(=O)[C@@H]1CCCN1C(=O)[C@@H]1CSSC[C@H](N)C(=O)N[C@@H](Cc2ccccc2)C(=O)N[C@@H](Cc2ccccc2)C(=O)N[C@@H](CCC(N)=O)C(=O)N[C@@H](CC(N)=O)C(=O)N1)C(=O)NCC(N)=O`, for which the max response is -4.07% (inactive). In the case of `CCCCCCCCCCCCCCCC(=O)OC/C=C(C)/C=C/C=C(C)/C=C/C1=C(C)CCCC1(C)C`, the max response was -4.83% (inactive). In the case of `C[C@H](CSC(=O)c1ccccc1)C(=O)N1C[C@@H](Sc2ccccc2)C[C@H]1C(=O)O`, the max response was 13.2% (inactive). Take `CCCCC(=O)O`: the max response was -7.14% (inactive) and 15.8% (inactive). Next, `NCCC[C@H](N)C(=O)O`: -1.29% (inactive). Next, `COC1=C(C(=O)O)N2C(=O)[C@@H](NC(=O)[C@H](N)C3=CCC=CC3)[C@H]2SC1`: -12.6% (inactive). Next, `CCOC(=O)[C@H](CCc1ccccc1)N[C@H]1CCCN2CCC[C@@H](C(=O)O)N2C1=O`: -15.1% (inactive); `CCC(=O)OCC(=O)[C@@]1(OC(=O)CC)[C@@H](C)C[C@H]2[C@@H]3CCC4=CC(=O)C=C[C@]4(C)[C@@]3(Cl)[C@@H](O)C[C@@]21C`: 0.406% (inactive). `CC#CCC(C)[C@H](O)/C=C/[C@@H]1[C@H]2c3cccc(CCCC(=O)O)c3O[C@H]2C[C@H]1O` (stereo partly drawn): the max response is 6.65% (inactive). `CN1CCN(C2=Nc3ccccc3Cc3ccccc32)CC1`: the max response is 2.36% (inactive).

As for `O=C(O)[C@@H](O)[C@H](O)[C@H](O)[C@@H](O)C(=O)O` (tested in a mixture with another compound), the max response is 5.9% (inactive). Next, `CSCC[C@H](NC(=O)[C@H](Cc1ccc(OS(=O)(=O)O)cc1)NC(=O)[C@@H](N)CC(=O)O)C(=O)NCC(=O)N[C@@H](Cc1c[nH]c2ccccc12)C(=O)N[C@@H](CCSC)C(=O)N[C@@H](CC(=O)O)C(=O)N[C@@H](Cc1ccccc1)C(N)=O`: -12.2% (inactive) and 15% (inactive). Consider `CN(C(=O)CO)c1c(I)c(C(=O)NCC(O)CO)c(I)c(C(=O)NCC(O)CO)c1I` (stereo not drawn), for which the max response is -2.64% (inactive). As for `CCCCCC(O)/C=C/C=O` (stereo not drawn), the max response was -0.932% (inactive). With `Nc1c(CC(=O)O)cccc1C(=O)c1ccccc1` the figure was -9.51% (inactive) and 6.92% (inactive); with `CCN(CC)CCOC(=O)c1ccc(N)cc1Cl`, -6.93% (inactive). As for `c1ccc2c(CCC3CCNCC3)c[nH]c2c1`, the max response is -9.29% (inactive). With `C=C[C@]1(C)C[C@@H](OC(=O)CO)[C@]2(C)[C@H](C)CC[C@]3(CCC(=O)[C@H]32)[C@@H](C)[C@@H]1O` the figure was 11.6% (inactive); with `Cc1cc(Nc2ccccc2C(=O)O)ccc1Cl`, -23.6% (inactive). Take `CCCCCCCCCCCCCCCC(=O)OC[C@@H](COP(=O)([O-])OCC[N+](C)(C)C)OC(=O)CCCCCCCCCCCCCCC`: the max response was 1.44% (inactive).

`CC(=O)OC[C@H]1O[C@@H](O[C@H]2[C@H](O)[C@@H](OC(=O)c3ccccc3C(=O)O)[C@H](O)O[C@@H]2COC(C)=O)[C@H](O)[C@@H](OC(=O)c2ccccc2C(=O)O)[C@@H]1O`: the max response is -3.61% (inactive). With `CCCCCCCCCCCCCCCC(=O)O[C@@H]1CC(C)=C(/C=C/C(C)=C/C=C/C(C)=C/C=C/C=C(C)/C=C/C=C(C)/C=C/C2=C(C)C[C@@H](OC(=O)CCCCCCCCCCCCCCC)CC2(C)C)C(C)(C)C1` the figure was 1.34% (inactive). Next, `Nc1ncnc(Nc2ccc(Cl)cc2)n1`: -12% (inactive). As for `CN1CC(O)c2cc(N=NC(N)=O)c(O)cc21` (stereo not drawn), the max response is -4.67% (inactive). With `CO[C@H]1C[C@H](O[C@H]2[C@H](C)O[C@@H](O[C@@H]3/C(C)=C/C[C@@H]4C[C@@H](C[C@]5(C=C[C@H](C)[C@@H](C6CCCCC6)O5)O4)OC(=O)[C@@H]4C=C(C)[C@@H](O)[C@H]5OC/C(=C\C=C\[C@@H]3C)[C@]54O)C[C@@H]2OC)O[C@@H](C)[C@@H]1O` the figure was -11.6% (inactive); with `CO/N=C(\C(=O)N[C@@H]1C(=O)N2C(C(=O)OCOC(=O)C(C)(C)C)=C(/C=C\c3scnc3C)CS[C@H]12)c1csc(N)n1`, -6.43% (inactive).
